About 83,000 compounds went through this panel and 20% of them were active in at least one assay; those are over-represented in the sample as a whole.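 Each cell line was grown in a 96-well plate and treated with one concentration of compound for 48 hours. Values below 10 were considered active.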 Values without a mark were called inactive. The source made the active and inactive calls.

Growth data for 12 compounds are collected here from PubChem BioAssay (NCI).

The subject of this assay is MDA-MB-468 breast. Nature of the assay: NCI-60 one-dose screen, 48 h (100 = growth as untreated, 0 = no growth, -100 = all killed). Conditions: 10 µM unless noted.
With `O=C(NCCCCO)c1cncnc1Nc1ccc2c(ccn2Cc2cccc(F)c2)c1`, the growth is 67%.

Regarding `CCOC(=O)c1c(C=O)nc2ccccc2c1/C=C/c1ccc(Cl)cc1`, the growth is 102%.

As for `CN1CCN(c2ccc(NC3=C(Cl)C(=O)c4ncccc4C3=O)cc2C#N)CC1`, the growth is -65% (active).

As to `COc1cc(OC)c(/C=C/S(=O)(=O)Cc2ccc(OC)c(NCC(=O)O)c2)c(OC)c1`, the growth was -4.64% (active).

With `CCN(CC)C(=O)CC1=C(C)/C(=C/c2[nH]c(-c3ccc[nH]3)cc2OC)N=C1C`, the growth was 29.9%.

Turning to `CC[C@H](CO)Nc1ccc2ncc(C#Cc3cncc(C(=O)Nc4ccc(CN5CCN(C)CC5)c(C(F)(F)F)c4)c3)n2n1`, the growth was -67.8% (active).

Regarding `C#CC[C@@H]1C[C@]2(C)[C@H]3CC=C4[C@H]5[C@@H](C)[C@H](C)CC[C@]5(C(=O)NCCCCN)CC[C@@]4(C)[C@]3(C)CC[C@H]2C(C)(C)[C@H]1OC(C)=O`, the growth is 81%.

As to `Nc1nc(N)c2c(n1)NC(c1sc(Cl)nc1Cl)CC(c1ccccc1)=N2` (configuration not stated), the growth is -2.14% (active).

For the compound `Cc1ccc(-c2nc(N3CCN(CC(=O)Nc4ccc(Cl)cc4)CC3)c3ccccc3n2)cc1`, the growth was 93.3%.

Regarding `N#Cc1c(-c2ccc(Cl)cc2)nc2c(-c3ccccc3)c(Nc3ccccc3)nn2c1N`, the growth was 53.4%.

With `Nc1nc(Nc2ccccc2SSc2ccccc2Nc2nc(N)nc(-c3ccccc3)n2)nc(-c2ccccc2)n1`, the growth was 102%.

On to `COc1cc(/C=C/c2cc(/C=C/c3ccc(O)c(OC)c3)n(C(=O)Nc3ccc(C)cc3C)n2)ccc1O`, for which the growth was -30.3% (active).
